Source: ChEMBL document CHEMBL2218924, “A broad activity screen in support of a chemogenomic map for kinase signalling research and drug discovery” (Biochem J, 2013)

How the values were obtained:
[1] = biological target: Serine/threonine-protein kinase PLK3 (Homo sapiens) (UniProt Q9H4B4); details: at 1 µM
[2] = biological target: Serine/threonine-protein kinase PLK3 (Homo sapiens) (UniProt Q9H4B4); details: at 10 µM
[3] = biological target: T1, cAMP-dependent protein kinase catalytic subunit PRKX (Homo sapiens) (UniProt P51817); details: at 1 µM
T1 sequence (whole entry): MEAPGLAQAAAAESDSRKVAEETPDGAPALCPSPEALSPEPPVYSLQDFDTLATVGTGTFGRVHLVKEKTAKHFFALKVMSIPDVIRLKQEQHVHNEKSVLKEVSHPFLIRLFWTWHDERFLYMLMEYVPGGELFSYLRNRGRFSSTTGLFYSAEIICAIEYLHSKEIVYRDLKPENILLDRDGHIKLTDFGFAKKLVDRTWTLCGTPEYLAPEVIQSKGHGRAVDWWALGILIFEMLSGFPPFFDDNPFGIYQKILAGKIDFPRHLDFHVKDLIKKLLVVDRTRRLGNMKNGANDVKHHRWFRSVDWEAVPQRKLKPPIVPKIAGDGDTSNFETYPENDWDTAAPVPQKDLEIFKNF

[4] = biological target: T1, cAMP-dependent protein kinase catalytic subunit PRKX (Homo sapiens); details: at 10 µM
[5] = biological target: Protein-tyrosine kinase 2-beta (Homo sapiens) (UniProt Q14289); details: at 1 µM
[6] = biological target: Protein-tyrosine kinase 2-beta (Homo sapiens) (UniProt Q14289); details: at 10 µM
[7] = biological target: Receptor-interacting serine/threonine-protein kinase 2 (Homo sapiens) (UniProt O43353); details: at 1 µM
[8] = biological target: Receptor-interacting serine/threonine-protein kinase 2 (Homo sapiens) (UniProt O43353); details: at 10 µM
[9] = biological target: Rho-associated protein kinase 1 (Homo sapiens) (UniProt Q13464); details: at 1 µM
Chain of Rho-associated protein kinase 1 (Homo sapiens) (Q13464 2-1354 limits assumed): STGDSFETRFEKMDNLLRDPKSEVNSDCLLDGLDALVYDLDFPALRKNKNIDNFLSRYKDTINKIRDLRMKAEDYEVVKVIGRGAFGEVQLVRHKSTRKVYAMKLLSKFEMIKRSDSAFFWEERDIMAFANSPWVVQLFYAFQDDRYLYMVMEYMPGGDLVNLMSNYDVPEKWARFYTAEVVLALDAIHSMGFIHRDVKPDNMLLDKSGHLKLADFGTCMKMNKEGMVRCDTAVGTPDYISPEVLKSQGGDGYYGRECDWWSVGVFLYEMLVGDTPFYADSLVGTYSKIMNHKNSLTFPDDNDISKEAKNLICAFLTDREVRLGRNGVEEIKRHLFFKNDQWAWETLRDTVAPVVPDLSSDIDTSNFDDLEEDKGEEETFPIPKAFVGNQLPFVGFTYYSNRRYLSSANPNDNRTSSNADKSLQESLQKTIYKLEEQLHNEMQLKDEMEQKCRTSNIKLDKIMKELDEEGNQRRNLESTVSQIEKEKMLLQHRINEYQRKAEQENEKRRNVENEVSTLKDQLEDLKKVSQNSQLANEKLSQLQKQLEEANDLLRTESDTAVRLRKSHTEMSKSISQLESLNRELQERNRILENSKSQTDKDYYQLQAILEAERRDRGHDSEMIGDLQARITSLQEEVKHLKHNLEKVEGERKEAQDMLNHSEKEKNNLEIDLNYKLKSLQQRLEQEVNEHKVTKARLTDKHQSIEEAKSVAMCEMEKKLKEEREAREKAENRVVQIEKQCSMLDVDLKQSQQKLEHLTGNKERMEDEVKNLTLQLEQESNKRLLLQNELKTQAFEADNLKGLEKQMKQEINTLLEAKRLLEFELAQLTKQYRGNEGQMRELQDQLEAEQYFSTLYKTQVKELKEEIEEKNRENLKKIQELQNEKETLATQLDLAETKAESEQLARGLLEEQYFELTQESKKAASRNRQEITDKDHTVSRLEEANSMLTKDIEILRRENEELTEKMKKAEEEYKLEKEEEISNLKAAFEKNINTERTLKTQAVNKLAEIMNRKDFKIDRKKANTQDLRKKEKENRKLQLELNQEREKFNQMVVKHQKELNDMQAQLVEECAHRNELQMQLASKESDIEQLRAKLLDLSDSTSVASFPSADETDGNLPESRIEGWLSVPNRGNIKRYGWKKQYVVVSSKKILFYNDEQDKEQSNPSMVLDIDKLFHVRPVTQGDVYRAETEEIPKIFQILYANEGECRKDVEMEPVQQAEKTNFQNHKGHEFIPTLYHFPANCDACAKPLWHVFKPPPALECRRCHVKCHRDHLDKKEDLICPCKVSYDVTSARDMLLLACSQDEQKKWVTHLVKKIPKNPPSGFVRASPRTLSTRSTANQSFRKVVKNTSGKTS

[10] = biological target: Rho-associated protein kinase 1 (Homo sapiens) (UniProt Q13464); details: at 10 µM
[11] = biological target: Rho-associated protein kinase 2 (Homo sapiens) (UniProt O75116); details: at 1 µM
Chain of Rho-associated protein kinase 2 (Homo sapiens) (O75116 whole entry, looked up): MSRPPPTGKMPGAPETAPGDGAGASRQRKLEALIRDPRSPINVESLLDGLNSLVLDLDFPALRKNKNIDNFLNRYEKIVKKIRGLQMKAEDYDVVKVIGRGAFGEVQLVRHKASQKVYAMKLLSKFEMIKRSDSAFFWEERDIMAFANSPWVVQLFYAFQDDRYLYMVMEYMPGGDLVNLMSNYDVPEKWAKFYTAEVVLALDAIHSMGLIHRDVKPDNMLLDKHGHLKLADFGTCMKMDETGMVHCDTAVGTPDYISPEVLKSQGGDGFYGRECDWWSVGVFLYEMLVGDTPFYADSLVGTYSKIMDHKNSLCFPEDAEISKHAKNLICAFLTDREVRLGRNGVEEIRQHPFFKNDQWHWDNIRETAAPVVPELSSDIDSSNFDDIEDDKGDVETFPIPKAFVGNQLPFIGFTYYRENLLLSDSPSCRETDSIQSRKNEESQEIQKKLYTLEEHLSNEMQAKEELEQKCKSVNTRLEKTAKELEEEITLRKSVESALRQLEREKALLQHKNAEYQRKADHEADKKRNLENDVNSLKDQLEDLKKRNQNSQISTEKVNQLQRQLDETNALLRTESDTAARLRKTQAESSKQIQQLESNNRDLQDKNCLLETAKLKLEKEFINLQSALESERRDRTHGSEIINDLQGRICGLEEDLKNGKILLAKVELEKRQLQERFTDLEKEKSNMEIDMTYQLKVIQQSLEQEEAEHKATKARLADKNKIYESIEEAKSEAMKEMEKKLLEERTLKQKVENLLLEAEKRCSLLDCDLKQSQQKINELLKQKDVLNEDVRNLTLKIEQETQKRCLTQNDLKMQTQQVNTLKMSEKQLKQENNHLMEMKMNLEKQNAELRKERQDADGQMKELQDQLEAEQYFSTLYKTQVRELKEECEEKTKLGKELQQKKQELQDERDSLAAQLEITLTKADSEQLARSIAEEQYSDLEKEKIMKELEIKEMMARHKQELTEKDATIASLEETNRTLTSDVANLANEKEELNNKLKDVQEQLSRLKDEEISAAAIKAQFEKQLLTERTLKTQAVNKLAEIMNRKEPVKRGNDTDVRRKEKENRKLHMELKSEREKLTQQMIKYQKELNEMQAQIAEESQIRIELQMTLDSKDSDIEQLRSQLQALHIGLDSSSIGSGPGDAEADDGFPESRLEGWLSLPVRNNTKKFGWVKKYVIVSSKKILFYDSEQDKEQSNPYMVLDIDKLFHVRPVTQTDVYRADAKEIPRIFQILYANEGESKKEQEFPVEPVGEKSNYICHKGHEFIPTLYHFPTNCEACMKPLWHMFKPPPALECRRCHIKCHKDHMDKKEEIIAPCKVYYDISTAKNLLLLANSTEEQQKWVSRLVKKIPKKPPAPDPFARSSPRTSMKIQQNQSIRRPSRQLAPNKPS

[12] = biological target: Rho-associated protein kinase 2 (Homo sapiens) (UniProt O75116); details: at 10 µM
[13] = biological target: Proto-oncogene tyrosine-protein kinase receptor Ret (Homo sapiens) (UniProt P07949); details: at 1 µM
[14] = biological target: Proto-oncogene tyrosine-protein kinase receptor Ret (Homo sapiens) (UniProt P07949); details: at 10 µM
[15] = biological target: Macrophage-stimulating protein receptor (Homo sapiens) (UniProt Q04912); details: at 1 µM
Chain of Macrophage-stimulating protein receptor (Homo sapiens) (Q04912 25-304 limits assumed): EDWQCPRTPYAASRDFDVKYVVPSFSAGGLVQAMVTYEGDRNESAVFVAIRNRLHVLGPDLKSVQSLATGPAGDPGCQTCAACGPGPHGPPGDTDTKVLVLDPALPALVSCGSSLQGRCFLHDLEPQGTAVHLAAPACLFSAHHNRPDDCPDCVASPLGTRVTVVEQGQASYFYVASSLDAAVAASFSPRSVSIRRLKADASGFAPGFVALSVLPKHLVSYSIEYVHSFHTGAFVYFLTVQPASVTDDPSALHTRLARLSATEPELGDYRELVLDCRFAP
Chain of Macrophage-stimulating protein receptor (Homo sapiens) (Q04912 310-1400 limits assumed): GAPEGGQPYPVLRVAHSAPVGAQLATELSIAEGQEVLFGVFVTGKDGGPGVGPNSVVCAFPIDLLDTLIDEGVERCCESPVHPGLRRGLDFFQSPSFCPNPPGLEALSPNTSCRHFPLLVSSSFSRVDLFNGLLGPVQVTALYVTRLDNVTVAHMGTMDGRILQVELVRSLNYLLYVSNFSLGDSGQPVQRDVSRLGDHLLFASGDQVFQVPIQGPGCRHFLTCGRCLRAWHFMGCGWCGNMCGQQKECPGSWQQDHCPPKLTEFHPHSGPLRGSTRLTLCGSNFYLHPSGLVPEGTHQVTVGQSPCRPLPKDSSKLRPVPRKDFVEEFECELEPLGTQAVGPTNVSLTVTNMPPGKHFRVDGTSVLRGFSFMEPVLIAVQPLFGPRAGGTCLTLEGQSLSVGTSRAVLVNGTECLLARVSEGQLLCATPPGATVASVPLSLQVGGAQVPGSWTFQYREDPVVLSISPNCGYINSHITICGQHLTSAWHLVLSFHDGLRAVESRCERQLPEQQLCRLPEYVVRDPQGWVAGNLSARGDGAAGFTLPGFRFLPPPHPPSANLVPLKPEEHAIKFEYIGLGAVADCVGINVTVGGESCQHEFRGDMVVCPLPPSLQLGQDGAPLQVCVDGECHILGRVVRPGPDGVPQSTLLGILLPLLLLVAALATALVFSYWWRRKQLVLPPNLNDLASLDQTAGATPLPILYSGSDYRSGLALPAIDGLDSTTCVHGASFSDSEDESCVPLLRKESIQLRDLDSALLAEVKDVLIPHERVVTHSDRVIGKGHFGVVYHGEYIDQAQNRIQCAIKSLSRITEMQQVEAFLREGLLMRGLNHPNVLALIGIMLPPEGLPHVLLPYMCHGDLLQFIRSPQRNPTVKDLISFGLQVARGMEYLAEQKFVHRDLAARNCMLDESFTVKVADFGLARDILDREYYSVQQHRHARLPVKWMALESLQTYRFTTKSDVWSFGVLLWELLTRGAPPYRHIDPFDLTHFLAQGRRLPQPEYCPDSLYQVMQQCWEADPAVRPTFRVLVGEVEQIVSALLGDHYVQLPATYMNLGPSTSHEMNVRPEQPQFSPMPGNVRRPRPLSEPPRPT

[16] = biological target: Macrophage-stimulating protein receptor (Homo sapiens) (UniProt Q04912); details: at 10 µM
[17] = biological target: Proto-oncogene tyrosine-protein kinase ROS (Homo sapiens) (UniProt P08922); details: at 1 µM
[18] = biological target: Proto-oncogene tyrosine-protein kinase ROS (Homo sapiens) (UniProt P08922); details: at 10 µM
[19] = biological target: T2, Tyrosine-protein kinase receptor TYRO3 (Homo sapiens) (UniProt Q06418); details: at 1 µM
T2 sequence (whole entry): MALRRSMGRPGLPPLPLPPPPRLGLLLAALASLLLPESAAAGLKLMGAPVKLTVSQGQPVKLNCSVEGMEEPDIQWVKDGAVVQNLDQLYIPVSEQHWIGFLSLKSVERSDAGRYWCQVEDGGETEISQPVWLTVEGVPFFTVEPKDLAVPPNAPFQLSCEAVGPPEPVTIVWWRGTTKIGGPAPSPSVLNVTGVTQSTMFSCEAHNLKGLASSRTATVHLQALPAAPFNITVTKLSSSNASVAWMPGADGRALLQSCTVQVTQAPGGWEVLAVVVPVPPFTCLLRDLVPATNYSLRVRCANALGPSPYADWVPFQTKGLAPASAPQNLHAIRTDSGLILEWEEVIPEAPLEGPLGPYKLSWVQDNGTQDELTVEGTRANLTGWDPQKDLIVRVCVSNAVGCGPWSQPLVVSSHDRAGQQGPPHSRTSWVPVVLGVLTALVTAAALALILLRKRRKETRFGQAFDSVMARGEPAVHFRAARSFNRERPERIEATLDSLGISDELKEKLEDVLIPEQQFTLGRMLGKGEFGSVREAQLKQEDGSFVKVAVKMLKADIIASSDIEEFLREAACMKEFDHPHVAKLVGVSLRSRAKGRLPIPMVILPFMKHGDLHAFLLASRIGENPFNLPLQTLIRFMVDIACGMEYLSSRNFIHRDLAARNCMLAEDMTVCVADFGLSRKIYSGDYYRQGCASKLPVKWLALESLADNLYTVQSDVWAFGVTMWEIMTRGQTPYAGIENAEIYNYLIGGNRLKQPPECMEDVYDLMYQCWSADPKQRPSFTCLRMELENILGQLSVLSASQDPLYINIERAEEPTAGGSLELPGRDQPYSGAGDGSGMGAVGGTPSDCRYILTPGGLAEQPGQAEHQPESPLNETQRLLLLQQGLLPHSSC

[20] = biological target: T2, Tyrosine-protein kinase receptor TYRO3 (Homo sapiens); details: at 10 µM

Chain of Serine/threonine-protein kinase PLK3 (Homo sapiens) (Q9H4B4 whole entry, looked up): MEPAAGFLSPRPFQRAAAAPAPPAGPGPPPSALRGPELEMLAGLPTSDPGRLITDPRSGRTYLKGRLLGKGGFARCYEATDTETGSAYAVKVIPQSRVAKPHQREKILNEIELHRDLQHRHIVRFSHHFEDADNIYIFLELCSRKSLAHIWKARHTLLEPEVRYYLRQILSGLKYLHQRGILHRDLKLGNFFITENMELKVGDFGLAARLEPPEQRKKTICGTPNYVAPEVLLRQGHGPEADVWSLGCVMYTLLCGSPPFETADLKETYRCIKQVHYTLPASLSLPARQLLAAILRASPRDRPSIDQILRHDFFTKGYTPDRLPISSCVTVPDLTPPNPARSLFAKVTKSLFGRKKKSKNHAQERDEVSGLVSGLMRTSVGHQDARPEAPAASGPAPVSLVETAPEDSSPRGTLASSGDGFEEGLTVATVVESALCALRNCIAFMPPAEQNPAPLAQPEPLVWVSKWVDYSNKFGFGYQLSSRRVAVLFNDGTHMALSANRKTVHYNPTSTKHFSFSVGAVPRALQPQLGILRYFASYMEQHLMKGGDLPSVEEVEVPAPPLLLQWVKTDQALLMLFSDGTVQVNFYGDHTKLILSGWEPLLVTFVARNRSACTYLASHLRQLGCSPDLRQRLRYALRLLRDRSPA

SMILES	residual activity [1]	residual activity [2] [%]	residual activity [3] [%]	residual activity [4] [%]	residual activity [5] [%]	residual activity [6] [%]	residual activity [7] [%]	residual activity [8] [%]	residual activity [9] [%]	residual activity [10] [%]	residual activity [11] [%]	residual activity [12] [%]	residual activity [13] [%]	residual activity [14] [%]	residual activity [15] [%]	residual activity [16] [%]	residual activity [17] [%]	residual activity [18] [%]	residual activity [19] [%]	residual activity [20] [%]
O=c1cc(-c2cccc3c2Sc2ccccc2S3)oc(N2CCOCC2)c1	107% (inactive)	95	95	72	91	112	94	96	102	96	102	101	102	83	90	104	109	96	93	103
CN(C)c1ccc(/C=C2\C(=O)Nc3ccccc32)cc1	94% (inactive)	88	92	66	103	47	103	83	132	123	112	38	66	32	91	92	106	103	100	99
COc1ccc(C(=O)Nc2sc3c(c2C(N)=O)CCCC3)cc1OC	90% (inactive)	91	80	95	121	89	79	71	101	119	96	80	93	113	99	73	96	97	86	96
Cc1ccc(S(=O)(=O)/C=C/C#N)cc1	103% (inactive)	97	91	101	102	104	88	88	119	106	89	93	115	90	80	91	104	92	107	99
CC(C)n1cnc2/c(=N/c3cccc(Cl)c3)nc(NCCO)[nH]c21	93% (inactive)	57	82	65	56	18	77	68	113	82	83	66	93	40	74	70	77	63	118	51
CC(=O)O/N=C1\C(=C2\C(=O)Nc3cc(Br)ccc32)Nc2ccccc21	92% (inactive)	99	77	93	79	32	92	84	123	119	98	95	6	-1	85	89	100	90	100	98
O=C1c2ccccc2-[n+]2ccc3c([nH]c4ccccc43)c21	98% (inactive)	91	92	53	101	97	90	88	126	115	89	86	89	75	77	70	89	88	104	107
CNc1cc2c(Nc3cccc(Br)c3)ncnc2cn1	90% (inactive)	91	95	75	116	64	43	38	110	126	100	85	67	75	88	66	96	99	77	83
Cc1nc(-c2ccccc2)c(-c2ccncc2)o1	106% (inactive)	96	86	85	91	79	58	25	124	108	106	76	11	7	87	96	98	97	98	121
N#Cc1cnc2cnc(NCc3cccnc3)cc2c1Nc1ccc(F)c(Cl)c1		96	95	87	66	45	100	96	37	19	2	3	88	62	100	88	67	52		
Cc1cc2ncc(-c3ccccc3)nc2cc1C	87% (inactive)	92	108	97	126	101	108	82			100	94	96	104	92	79	101	100		
COc1cc2ncc(-c3ccccc3)nc2cc1OC	95% (inactive)	93	88	76		76		58					94	92	98	92			96	98
O=C(Nc1cccc(Nc2nccc(Nc3cccc(C(F)(F)F)c3)n2)c1)C1CC1	73% (inactive)	88	103	51	55	12	69	71	106	127	108	88	74	81	93	38	102	68	70	89
CN(C)CCCn1cc(C2=C(c3c[nH]c4ccccc34)C(=O)NC2=O)c2ccccc21	101% (inactive)	104	103	38	115	42	90	77	83	89	119	88		64	102	87	108			76
